# Assay results published in paper PMC7862700, “An all-to-all approach to the identification of sequence-specific readers for epigenetic DNA modifications on cytosine”.
# How the values were obtained:
# Test in all cases: DAPPL (digital affinity profiling via proximity ligation, sequencing); 10 mM Tris-HCl pH 7.5, 50 mM NaCl, 1 mM DTT, 4% glycerol, room temperature, 30 min; GST-TFs on glutathione beads, 16-mer random dsDNA library, 0.1% formaldehyde crosslink after washing; high values mean tight binding
# FLI1 = target: T1, FLI1 (Homo sapiens, UniProt Q01543 1-452); settings: protein: recombinant; tags: N-terminal GST; dsDNA, one strand shown
# T1 sequence: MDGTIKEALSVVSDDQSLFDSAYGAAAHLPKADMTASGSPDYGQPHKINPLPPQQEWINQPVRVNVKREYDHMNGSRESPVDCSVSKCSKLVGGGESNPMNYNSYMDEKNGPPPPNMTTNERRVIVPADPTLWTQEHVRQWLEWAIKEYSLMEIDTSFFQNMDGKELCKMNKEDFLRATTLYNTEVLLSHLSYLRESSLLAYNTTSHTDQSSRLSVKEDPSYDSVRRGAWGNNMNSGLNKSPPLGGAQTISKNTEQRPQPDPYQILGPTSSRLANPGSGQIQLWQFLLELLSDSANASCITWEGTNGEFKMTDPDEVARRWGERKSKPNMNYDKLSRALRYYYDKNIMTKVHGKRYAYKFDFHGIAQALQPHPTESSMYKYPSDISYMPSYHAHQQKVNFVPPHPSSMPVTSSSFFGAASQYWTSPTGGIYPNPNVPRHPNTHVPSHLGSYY
# Method in brief: (§1)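 GST fusions of human transcription factors were expressed in yeast and captured with glutathione beads. Once given DNA barcodes and pooled alongside a tag-only sample, they were incubated for 30 min at room temperature with 200 nmole of a random double-stranded 16-mer DNA library in Tris/NaCl/DTT/glycerol buffer, then washed, crosslinked (0.1% formaldehyde), proximity-ligated, PCR-amplified and sequenced on an Illumina NextSeq500. The binding signal of each hexamer is its read frequency for a factor divided by its frequency for the tag-only sample.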
# ELK1 = target: T2, ELK1 (Homo sapiens, UniProt P19419 1-428); settings: protein: recombinant; tags: N-terminal GST; dsDNA, one strand shown
# T2 sequence: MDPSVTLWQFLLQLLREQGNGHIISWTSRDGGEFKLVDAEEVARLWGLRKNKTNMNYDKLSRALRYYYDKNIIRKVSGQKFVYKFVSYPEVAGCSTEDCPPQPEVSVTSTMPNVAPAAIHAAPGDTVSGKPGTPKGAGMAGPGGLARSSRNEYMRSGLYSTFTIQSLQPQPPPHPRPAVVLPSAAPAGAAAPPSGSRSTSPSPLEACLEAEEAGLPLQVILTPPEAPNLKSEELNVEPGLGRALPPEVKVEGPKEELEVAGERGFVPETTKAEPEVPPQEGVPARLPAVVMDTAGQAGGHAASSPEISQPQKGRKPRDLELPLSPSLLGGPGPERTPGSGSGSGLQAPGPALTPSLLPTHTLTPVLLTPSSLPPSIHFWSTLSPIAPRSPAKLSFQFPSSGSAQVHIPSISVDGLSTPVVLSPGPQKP
# Method in brief: as §1
# GABPA = target: T3, GABPA (Homo sapiens, UniProt Q06546 1-454); settings: protein: recombinant; tags: N-terminal GST; dsDNA, one strand shown
# T3 sequence: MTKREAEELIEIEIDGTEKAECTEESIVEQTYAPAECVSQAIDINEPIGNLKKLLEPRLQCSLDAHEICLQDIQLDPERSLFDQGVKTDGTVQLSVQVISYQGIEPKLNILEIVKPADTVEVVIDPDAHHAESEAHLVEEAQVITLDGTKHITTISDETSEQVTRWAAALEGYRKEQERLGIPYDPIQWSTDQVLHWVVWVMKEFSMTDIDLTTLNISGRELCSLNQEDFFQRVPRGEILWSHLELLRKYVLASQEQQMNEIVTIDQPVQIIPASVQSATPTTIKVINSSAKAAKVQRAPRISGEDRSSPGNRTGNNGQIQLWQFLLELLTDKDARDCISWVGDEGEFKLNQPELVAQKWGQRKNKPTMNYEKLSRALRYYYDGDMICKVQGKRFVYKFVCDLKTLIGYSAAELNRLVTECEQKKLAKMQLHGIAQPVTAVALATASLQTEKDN
# Method in brief: as §1
# ERG = target: T4, ERG (Homo sapiens, UniProt P11308 1-479); settings: protein: recombinant; tags: N-terminal GST; dsDNA, one strand shown
# T4 sequence: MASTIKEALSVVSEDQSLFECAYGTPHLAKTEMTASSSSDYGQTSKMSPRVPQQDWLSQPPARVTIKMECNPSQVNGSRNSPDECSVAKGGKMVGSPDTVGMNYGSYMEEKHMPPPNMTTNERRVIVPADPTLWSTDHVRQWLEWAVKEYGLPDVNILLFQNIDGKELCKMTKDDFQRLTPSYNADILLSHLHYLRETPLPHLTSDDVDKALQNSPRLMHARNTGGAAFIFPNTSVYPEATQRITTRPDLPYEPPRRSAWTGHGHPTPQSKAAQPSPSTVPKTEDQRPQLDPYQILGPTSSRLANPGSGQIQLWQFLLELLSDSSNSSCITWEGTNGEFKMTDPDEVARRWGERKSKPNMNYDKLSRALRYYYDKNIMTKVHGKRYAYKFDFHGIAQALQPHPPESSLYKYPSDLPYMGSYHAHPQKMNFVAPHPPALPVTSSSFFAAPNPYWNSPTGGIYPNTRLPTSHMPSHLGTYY
# Method in brief: as §1
# ELF1 = ELF1 (Homo sapiens, UniProt P32519 1-619); settings: protein: recombinant; tags: N-terminal GST; dsDNA, one strand shown
# Chain of ELF1 (P32519 whole entry): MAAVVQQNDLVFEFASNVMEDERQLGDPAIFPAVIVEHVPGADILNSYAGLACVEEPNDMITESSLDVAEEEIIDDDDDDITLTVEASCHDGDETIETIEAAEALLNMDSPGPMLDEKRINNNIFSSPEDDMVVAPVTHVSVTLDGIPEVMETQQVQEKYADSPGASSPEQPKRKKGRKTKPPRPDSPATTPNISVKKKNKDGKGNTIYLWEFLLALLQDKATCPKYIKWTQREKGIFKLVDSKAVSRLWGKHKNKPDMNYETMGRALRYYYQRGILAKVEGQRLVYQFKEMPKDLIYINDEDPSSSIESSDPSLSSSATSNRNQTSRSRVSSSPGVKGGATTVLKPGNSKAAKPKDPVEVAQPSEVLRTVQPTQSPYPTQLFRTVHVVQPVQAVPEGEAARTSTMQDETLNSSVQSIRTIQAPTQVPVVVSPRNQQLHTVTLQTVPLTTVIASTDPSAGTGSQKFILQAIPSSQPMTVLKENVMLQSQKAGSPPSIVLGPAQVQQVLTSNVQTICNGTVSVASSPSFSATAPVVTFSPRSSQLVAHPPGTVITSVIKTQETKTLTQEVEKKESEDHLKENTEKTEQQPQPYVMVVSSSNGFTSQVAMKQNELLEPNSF
# Method in brief: as §1
# EHF = target: T5, EHF (Homo sapiens, UniProt Q9NZC4 1-300); settings: protein: recombinant; tags: N-terminal GST; dsDNA, one strand shown
# T5 sequence: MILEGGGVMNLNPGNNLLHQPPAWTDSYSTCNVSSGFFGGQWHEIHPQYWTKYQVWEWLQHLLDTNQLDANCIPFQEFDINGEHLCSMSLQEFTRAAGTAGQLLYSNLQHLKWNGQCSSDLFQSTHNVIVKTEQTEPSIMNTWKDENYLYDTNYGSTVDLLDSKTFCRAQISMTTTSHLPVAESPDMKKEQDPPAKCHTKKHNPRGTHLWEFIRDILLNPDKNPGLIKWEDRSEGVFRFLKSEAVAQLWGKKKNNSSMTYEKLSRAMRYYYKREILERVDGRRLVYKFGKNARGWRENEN
# Method in brief: as §1
# SPI1 = SPI1 (Homo sapiens, UniProt P17947 1-270); settings: protein: recombinant; tags: N-terminal GST; dsDNA, one strand shown
# Method in brief: as §1
# SPIB = SPIB (Homo sapiens, UniProt Q01892 1-262); settings: protein: recombinant; tags: N-terminal GST; dsDNA, one strand shown
# Chain of SPIB (Q01892 whole entry): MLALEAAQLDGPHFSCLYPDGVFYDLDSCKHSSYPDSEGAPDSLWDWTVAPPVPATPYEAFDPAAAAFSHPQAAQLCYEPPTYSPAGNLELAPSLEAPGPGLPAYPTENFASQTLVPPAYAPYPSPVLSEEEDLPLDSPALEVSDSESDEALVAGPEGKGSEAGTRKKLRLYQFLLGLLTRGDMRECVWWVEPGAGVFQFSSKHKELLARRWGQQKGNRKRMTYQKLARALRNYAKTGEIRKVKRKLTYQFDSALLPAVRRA
# Method in brief: as §1
# ELK3 = target: T6, ELK3 (Homo sapiens, UniProt P41970 1-407); settings: protein: recombinant; tags: N-terminal GST; dsDNA, one strand shown
# T6 sequence: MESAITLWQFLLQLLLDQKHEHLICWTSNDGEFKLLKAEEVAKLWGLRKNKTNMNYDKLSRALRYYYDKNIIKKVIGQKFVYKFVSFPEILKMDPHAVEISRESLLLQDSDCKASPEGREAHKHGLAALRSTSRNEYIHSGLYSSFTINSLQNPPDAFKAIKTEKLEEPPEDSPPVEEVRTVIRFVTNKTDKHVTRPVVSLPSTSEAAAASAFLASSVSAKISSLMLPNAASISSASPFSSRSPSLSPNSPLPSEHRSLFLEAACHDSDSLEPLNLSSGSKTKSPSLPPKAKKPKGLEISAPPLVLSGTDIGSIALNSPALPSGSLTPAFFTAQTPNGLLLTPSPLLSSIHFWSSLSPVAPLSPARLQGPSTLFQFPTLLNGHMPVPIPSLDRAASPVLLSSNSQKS
# Method in brief: as §1
# FEV = target: T7, FEV (Homo sapiens, UniProt Q99581 1-238); settings: protein: recombinant; tags: N-terminal GST; dsDNA, one strand shown
# T7 sequence: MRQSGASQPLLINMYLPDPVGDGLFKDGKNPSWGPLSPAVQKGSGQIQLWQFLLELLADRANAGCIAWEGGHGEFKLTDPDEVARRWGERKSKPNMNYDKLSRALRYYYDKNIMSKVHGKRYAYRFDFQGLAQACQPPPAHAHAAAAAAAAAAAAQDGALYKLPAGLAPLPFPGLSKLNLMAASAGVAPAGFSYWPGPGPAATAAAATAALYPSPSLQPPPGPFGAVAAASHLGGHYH
# Method in brief: as §1
# ETV5 = ETV5 (Homo sapiens, UniProt P41161 1-510); settings: protein: recombinant; tags: N-terminal GST; dsDNA, one strand shown
# Chain of ETV5 (P41161 whole entry): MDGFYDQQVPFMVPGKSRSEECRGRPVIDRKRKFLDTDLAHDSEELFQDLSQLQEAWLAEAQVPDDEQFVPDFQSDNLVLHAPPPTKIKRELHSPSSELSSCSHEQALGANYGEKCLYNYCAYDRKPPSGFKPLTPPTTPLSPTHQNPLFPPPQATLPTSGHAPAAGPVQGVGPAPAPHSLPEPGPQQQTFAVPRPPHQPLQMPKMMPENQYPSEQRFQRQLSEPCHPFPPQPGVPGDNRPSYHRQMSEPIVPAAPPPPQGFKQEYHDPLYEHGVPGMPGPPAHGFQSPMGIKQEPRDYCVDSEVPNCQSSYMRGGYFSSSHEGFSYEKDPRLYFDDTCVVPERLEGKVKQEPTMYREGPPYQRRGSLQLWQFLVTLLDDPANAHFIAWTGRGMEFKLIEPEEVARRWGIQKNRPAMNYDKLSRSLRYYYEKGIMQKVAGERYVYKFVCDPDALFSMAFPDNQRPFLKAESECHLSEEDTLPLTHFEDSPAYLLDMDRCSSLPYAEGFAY
# Method in brief: as §1
# HSF1 = HSF1 (Homo sapiens, UniProt Q00613 1-529); settings: protein: recombinant; tags: N-terminal GST; chain copies: 3; dsDNA, one strand shown
# Chain of HSF1 (Q00613 whole entry): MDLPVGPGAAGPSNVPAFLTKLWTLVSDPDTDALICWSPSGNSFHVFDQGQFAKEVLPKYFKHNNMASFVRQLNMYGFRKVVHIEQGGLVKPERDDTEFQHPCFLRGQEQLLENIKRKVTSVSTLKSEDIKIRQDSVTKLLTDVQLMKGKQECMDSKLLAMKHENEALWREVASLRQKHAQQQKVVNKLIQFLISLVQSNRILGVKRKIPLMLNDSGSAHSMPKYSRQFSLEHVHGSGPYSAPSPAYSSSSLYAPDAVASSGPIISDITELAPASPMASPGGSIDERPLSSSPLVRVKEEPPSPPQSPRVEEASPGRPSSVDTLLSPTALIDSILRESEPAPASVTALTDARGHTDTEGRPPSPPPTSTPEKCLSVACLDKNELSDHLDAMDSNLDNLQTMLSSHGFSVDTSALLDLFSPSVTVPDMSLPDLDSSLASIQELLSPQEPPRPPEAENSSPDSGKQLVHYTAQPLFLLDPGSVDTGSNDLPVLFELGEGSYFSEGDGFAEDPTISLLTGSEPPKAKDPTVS
# Method in brief: as §1
# SPIC = target: T8, SPIC (Homo sapiens, UniProt Q8N5J4 1-248); settings: protein: recombinant; tags: N-terminal GST; dsDNA, one strand shown
# T8 sequence: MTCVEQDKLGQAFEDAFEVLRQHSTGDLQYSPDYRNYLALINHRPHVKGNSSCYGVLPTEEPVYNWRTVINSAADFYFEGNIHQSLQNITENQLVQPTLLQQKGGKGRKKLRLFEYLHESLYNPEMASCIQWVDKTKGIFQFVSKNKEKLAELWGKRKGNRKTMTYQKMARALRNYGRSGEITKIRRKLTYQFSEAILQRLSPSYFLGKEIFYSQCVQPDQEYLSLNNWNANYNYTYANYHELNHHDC
# Method in brief: as §1
# ELF4 = ELF4 (Homo sapiens, UniProt Q99607 1-663); settings: protein: recombinant; tags: N-terminal GST; dsDNA, one strand shown
# Chain of ELF4 (Q99607 whole entry): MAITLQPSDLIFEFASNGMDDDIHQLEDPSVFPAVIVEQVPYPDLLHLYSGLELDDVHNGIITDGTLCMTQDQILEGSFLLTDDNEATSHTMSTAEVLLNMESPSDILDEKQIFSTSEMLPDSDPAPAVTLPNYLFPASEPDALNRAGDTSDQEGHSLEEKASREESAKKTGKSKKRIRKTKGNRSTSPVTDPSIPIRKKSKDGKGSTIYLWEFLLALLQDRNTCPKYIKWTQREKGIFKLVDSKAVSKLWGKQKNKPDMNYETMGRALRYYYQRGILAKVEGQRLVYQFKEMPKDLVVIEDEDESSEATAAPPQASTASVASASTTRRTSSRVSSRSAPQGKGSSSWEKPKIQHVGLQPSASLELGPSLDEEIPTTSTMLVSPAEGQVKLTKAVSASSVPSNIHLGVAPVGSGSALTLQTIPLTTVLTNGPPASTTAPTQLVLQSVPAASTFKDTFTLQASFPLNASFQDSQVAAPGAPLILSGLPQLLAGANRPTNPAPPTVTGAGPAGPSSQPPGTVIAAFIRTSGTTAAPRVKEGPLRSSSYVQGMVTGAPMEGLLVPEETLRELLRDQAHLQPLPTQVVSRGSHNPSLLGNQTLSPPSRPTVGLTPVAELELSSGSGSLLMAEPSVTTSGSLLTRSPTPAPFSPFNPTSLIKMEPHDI
# Method in brief: as §1
# ELK4 = target: T9, ELK4 (Homo sapiens, UniProt P28324-2 1-405); settings: protein: recombinant; tags: N-terminal GST; dsDNA, one strand shown
# T9 sequence: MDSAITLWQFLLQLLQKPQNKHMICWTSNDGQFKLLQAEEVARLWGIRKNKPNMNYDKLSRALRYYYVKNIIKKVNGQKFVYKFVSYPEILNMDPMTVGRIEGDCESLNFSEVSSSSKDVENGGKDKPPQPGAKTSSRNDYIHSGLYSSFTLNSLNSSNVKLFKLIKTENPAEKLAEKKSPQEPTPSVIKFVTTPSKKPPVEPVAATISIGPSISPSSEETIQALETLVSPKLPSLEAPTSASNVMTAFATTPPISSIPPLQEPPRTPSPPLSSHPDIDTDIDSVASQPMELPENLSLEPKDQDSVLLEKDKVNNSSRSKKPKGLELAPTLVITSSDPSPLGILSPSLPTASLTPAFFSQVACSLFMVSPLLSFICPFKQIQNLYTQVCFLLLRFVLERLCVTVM
# Method in brief: as §1
# ETV2 = target: T10, ETV2 (Homo sapiens, UniProt O00321 1-342); settings: protein: recombinant; tags: N-terminal GST; dsDNA, one strand shown
# T10 sequence: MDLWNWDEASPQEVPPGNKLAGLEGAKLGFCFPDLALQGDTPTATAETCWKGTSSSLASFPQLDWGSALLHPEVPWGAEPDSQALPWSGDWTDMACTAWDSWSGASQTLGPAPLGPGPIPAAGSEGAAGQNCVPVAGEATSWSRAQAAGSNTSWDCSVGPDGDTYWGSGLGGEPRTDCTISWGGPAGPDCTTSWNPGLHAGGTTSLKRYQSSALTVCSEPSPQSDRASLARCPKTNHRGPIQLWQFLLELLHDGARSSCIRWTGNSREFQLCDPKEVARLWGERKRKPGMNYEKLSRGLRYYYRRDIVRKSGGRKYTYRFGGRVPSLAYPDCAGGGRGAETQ
# Method in brief: as §1
# ELF3 = target: T11, ELF3 (Homo sapiens, UniProt P78545 1-371); settings: protein: recombinant; tags: N-terminal GST; dsDNA, one strand shown
# T11 sequence: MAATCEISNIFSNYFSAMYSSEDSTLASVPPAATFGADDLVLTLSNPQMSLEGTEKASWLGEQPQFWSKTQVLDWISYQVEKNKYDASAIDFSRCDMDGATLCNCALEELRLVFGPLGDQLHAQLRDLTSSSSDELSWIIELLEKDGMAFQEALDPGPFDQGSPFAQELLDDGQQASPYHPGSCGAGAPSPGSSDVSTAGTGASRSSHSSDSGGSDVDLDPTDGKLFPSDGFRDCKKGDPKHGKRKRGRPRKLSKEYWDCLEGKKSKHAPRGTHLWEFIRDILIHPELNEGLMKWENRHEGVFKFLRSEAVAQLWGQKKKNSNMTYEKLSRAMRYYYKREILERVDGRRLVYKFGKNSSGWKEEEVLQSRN
# Method in brief: as §1
# CRX = CRX (Homo sapiens, UniProt O43186 1-299); settings: protein: recombinant; tags: N-terminal GST; dsDNA, one strand shown
# Chain of CRX (O43186 whole entry): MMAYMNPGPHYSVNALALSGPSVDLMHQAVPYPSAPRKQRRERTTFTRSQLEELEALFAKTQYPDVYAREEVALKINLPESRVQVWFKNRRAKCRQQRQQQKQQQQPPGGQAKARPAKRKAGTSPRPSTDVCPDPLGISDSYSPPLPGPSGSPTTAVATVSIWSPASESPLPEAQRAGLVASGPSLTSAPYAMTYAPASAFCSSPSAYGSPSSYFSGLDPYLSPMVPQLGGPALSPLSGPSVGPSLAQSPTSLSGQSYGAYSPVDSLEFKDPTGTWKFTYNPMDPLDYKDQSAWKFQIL
# Method in brief: as §1
# ETV1 = ETV1 (Homo sapiens, UniProt P50549 1-477); settings: protein: recombinant; tags: N-terminal GST; dsDNA, one strand shown
# Chain of ETV1 (P50549 whole entry): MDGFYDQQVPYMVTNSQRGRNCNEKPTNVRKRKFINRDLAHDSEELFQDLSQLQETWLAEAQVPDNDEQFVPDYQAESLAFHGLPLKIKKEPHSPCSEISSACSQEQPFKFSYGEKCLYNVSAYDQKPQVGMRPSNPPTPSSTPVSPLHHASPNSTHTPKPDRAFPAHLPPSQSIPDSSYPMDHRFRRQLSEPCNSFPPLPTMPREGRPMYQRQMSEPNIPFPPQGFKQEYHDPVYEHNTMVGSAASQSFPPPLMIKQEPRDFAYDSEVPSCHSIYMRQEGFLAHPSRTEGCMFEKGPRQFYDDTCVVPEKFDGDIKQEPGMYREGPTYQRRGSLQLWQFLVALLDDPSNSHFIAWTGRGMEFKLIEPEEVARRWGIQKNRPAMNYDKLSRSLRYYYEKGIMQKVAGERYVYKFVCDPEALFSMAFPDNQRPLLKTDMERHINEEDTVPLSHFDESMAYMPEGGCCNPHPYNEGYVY
# Method in brief: as §1
sequence,measurement,setting,value
TCGACT,binding signal,FLI1,"1.33 fold enrichment (6-mer frequency, TF over GST control)"
same,binding signal,ELK1,"1.34 fold enrichment (6-mer frequency, TF over GST control)"
same,binding signal,GABPA,"1.3 fold enrichment (6-mer frequency, TF over GST control)"
same,binding signal,ERG,"1.35 fold enrichment (6-mer frequency, TF over GST control)"
same,binding signal,ELF1,"1.43 fold enrichment (6-mer frequency, TF over GST control)"
same,binding signal,EHF,"1.39 fold enrichment (6-mer frequency, TF over GST control)"
same,binding signal,SPI1,"1.42 fold enrichment (6-mer frequency, TF over GST control)"
same,binding signal,SPIB,"1.39 fold enrichment (6-mer frequency, TF over GST control)"
same,binding signal,ELK3,"1.47 fold enrichment (6-mer frequency, TF over GST control)"
same,binding signal,FEV,"1.42 fold enrichment (6-mer frequency, TF over GST control)"
same,binding signal,ETV5,"1.35 fold enrichment (6-mer frequency, TF over GST control)"
same,binding signal,HSF1,"1.57 fold enrichment (6-mer frequency, TF over GST control)"
same,binding signal,SPIC,"1.41 fold enrichment (6-mer frequency, TF over GST control)"
same,binding signal,ELF4,"1.51 fold enrichment (6-mer frequency, TF over GST control)"
same,binding signal,ELK4,"1.52 fold enrichment (6-mer frequency, TF over GST control)"
same,binding signal,ETV2,"1.33 fold enrichment (6-mer frequency, TF over GST control)"
same,binding signal,ELF3,"1.49 fold enrichment (6-mer frequency, TF over GST control)"
same,binding signal,CRX,"1.36 fold enrichment (6-mer frequency, TF over GST control)"
same,binding signal,ETV1,"1.38 fold enrichment (6-mer frequency, TF over GST control)"
